# According to PubChem BioAssay (EPA / NIEHS):
# Where a structure was tested more than once in an assay, its records may differ in their call. Activity calls are given as the source filed them. How the source made its calls: active means hit-call score of the fitted dose curve at least 0.9, where 1 is the maximum; inactive means score below 0.9.
# Read-out: Vascular endothelial growth factor receptor 2 (Homo sapiens) (UniProt P35968)
# Assay: BSK_4H_VEGFRII: BioMAP Diversity Plus: 4H Assay for Vascular endothelial growth factor receptor 2 (VEGFR2) Biomarker Activity (AID 2283031)
# Details: primary human endothelial cells (HUVEC); actives raise or lower the signal
# Protocol: BSK_4H is a cell-based, multiplexed-readout assay that uses umbilical vein endothelium, a human vascular primary cell, with measurements taken at 24 hours after chemical dosing in a 96-well plate.BSK_4H_VEGFRII is an assay component measured in the BSK_4H assay. It measures VEGFRII antibody related to regulation of gene expression using ELISA technology.Data from the assay component BSK_4H_VEGFRII was analyzed into 1 assay endpoint. This assay endpoint, BSK_4H_VEGFRII, was analyzed with bidirectional fitting relative to DMSO as the negative control and baseline of activity. Using a type of binding reporter, gain or loss-of-signal activity can be used to understand changes in the signaling as they relate to the gene KDR. Furthermore, this assay endpoint can be referred to as a primary readout, because this assay has produced multiple assay endpoints where this one serves a signaling function. To generalize the intended target to other relatable targets, this assay endpoint is annotated to the kinase intended target family, where the subfamily is receptor tyrosine kinase.
# The levels of cell surface (or secreted, indicated by the prefix "s") biomarker endpoints were measured by ELISA. Overt cytotoxicity to cells in confluent adherent cultures (all systems other than the BT system) was assessed by measuring total protein levels using sulforhodamine B (SRB) staining in parallel cultures at the time of biomarker measurements, indicated as SRB endpoints. For proliferation assays for adherent cell types, individual cell types are cultured at sub-confluence and relative cell numbers quantified by SRB staining at time points optimized for each system (48 h: 3C and CASM3C systems; 72 h: BT and HDF3CGF systems; 96 h: SAg system). SRB was performed by staining cells with 0.1% SRB after fixation with 10% TCA and reading wells at 560 nm.Viability and proliferation of PBMC (T cells) was quantified by Alamar Blue reduction for the SAg and BT systems. For PBMC viability (referred to as PBMC Cytotoxicity within the assay endpoint names), cells were plated (75,000/well in a 96-well plate) and then chemical samples added for 1 h before addition of activators, SEB and TSST-1 (20 ng/mL final concentration each). Cells were incubated for 90 h. Then, Alamar Blue (20 uL/well) (Invitrogen, Cat DAL1100) was added for 6 h, and the plates were read with a fluorescence microplate reader at 546/580 nm (excitation/emission). For PBMC proliferation, cells were plated and activated as above but incubated for only 16 h prior to addition of Alamar Blue. Plates were read after 6 h.
SMILES,outcome,AC50
CS(=O)(=O)c1ccc(C2=C(c3ccccc3)C(=O)OC2)cc1,inactive,–
CCCCN(CCCC)C(=O)N(CCCC)CCCC,–,23.7 µM (active)
O=C(Nc1ccc2c(O)c(N=Nc3ccc(N=Nc4ccc(S(=O)(=O)O)cc4)cc3)c(S(=O)(=O)O)cc2c1)c1ccccc1,inactive,–
C1=CC2C3C=CC(C3)C2C1 (stereo not given),inactive,–
CC1(C)CCC[C@]2(C)[C@H]3CCO[C@]3(C)CC[C@@H]12,inactive,31.9 µM (active)
CC1(C)C2=CCCC(C)(C)[C@]23CC[C@H]1C3,inactive,–
CN(c1nccc(=O)[nH]1)C1CCN(c2nc3ccccc3n2Cc2ccc(F)cc2)CC1,inactive,–
CN(C)C(=O)Nc1ccc(Oc2ccc(Cl)cc2)cc1,inactive,–
COc1cc(Cl)c(OC)cc1N,inactive,–
C=C(C)[C@H]1CC=C(C)C(=O)C1,inactive,–
O=C1OC[C@H](Cc2cccc(O)c2)[C@H]1Cc1cccc(O)c1,inactive,–
O=CN1CCOCC1,inactive,–
CSCCC=O,inactive,–
c1ccc2cc(Nc3ccc(Nc4ccc5ccccc5c4)cc3)ccc2c1,inactive,–
COc1ccc(OC)c(N=Nc2c(O)ccc3ccccc23)c1,inactive,–
c1ccc(CCc2ccccc2)cc1,inactive,–
CCOC(=O)C(C#N)=C(c1ccccc1)c1ccccc1,inactive,–
Cc1cc(CCC(=O)OCCOCCOCCOC(=O)CCc2cc(C)c(O)c(C(C)(C)C)c2)cc(C(C)(C)C)c1O,inactive,–
IC(I)I,inactive,–
CS(=O)(=O)OCCCCOS(C)(=O)=O,inactive,–

SMILES,outcome,AC50
CCCCCC(C=O)=Cc1ccccc1,–,31.3 µM (active)
C[C@@H]1CCN(C(=O)[C@H](CCCN=C(N)N)NS(=O)(=O)c2cccc3c2NC[C@H](C)C3)[C@@H](C(=O)O)C1,inactive,–
CC(=O)Nc1ccc(C(=O)CCl)cc1,–,9.38 µM (active)
CC(CN=Cc1ccccc1O)N=Cc1ccccc1O (stereo not given),inactive,–
CCCCCCCCCCCCCCCC(=O)OC/C=C(C)/C=C/C=C(C)/C=C/C1=C(C)CCCC1(C)C,inactive,–
COc1ccc(CCN2CCC(Nc3nc4ccccc4n3Cc3ccc(F)cc3)CC2)cc1,inactive,–
CCCCOC(=O)CCCCCCCC(=O)OCCCC,inactive,–
CCN(CC)C(=O)N(CC)CC,inactive,–
C=CC(C)(O)CCC=C(C)C (stereo not given),inactive,–
CC=Cc1ccc(OCC)c(O)c1,inactive,–
C=C(C)C(=O)OCC(CC)(COC(=O)C(=C)C)COC(=O)C(=C)C,inactive,–
CC(=O)c1c(C)c([N+](=O)[O-])c(C(C)(C)C)c([N+](=O)[O-])c1C,inactive,–
O=C1c2ccccc2C(=O)c2c(O)ccc(O)c21,inactive,–
CC(=O)C1(C)CC2=C(CCCC2(C)C)CC1C (stereo not given),–,5.33 µM (active)
c1ccc(Oc2ccccc2)cc1,inactive,–
CC(C)(N=C=O)c1cccc(C(C)(C)N=C=O)c1,inactive,–
CCC(C)c1cc([N+](=O)[O-])cc([N+](=O)[O-])c1OC(=O)OC(C)C (stereo not given),–,9.93 µM (active)
Oc1c(Cl)cc(Cl)c(Cl)c1Cc1c(O)c(Cl)cc(Cl)c1Cl,–,0.675 µM (active)
CN(C)C(=S)SC(=S)N(C)C,inactive,–
